Results filed as inconclusive are left out. The source made the active and inactive calls. How the source made its calls: active means hit-call score of the fitted dose curve at least 0.9, where 1 is the maximum; inconclusive means response in the unintended direction; inactive means score below 0.9.
Tests used:
[1] = ACEA_ER_AUC_viability: ACEA Biosciences xCELLigence Real-Time Cell Analysis on Estrogen Receptor Agonism for Viability (AID 2283782);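 further: hit means loss of impedance signal meaning reduced cell growth or viability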
How it was run: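 Continuous-exposure impedance cell analysis uses T-47D cells in charcoal-stripped serum, eight 1:4 dilutions topping at 100 uM final, biological duplicate. Area under the growth curve at 80 h is fitted against DMSO baseline.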

AR (gene 367) = AR (gene 367) (UniProt P10275); assay: ACEA_AR_agonist_80hr: ACEA Biosciences xCELLigence Real-Time Cell Analysis on Androgen Receptor Agonism for Proliferation (AID 2283783);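 further: hits increase impedance growth signal above DMSO baseline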
Sequence of AR (gene 367) (P10275 whole entry, looked up): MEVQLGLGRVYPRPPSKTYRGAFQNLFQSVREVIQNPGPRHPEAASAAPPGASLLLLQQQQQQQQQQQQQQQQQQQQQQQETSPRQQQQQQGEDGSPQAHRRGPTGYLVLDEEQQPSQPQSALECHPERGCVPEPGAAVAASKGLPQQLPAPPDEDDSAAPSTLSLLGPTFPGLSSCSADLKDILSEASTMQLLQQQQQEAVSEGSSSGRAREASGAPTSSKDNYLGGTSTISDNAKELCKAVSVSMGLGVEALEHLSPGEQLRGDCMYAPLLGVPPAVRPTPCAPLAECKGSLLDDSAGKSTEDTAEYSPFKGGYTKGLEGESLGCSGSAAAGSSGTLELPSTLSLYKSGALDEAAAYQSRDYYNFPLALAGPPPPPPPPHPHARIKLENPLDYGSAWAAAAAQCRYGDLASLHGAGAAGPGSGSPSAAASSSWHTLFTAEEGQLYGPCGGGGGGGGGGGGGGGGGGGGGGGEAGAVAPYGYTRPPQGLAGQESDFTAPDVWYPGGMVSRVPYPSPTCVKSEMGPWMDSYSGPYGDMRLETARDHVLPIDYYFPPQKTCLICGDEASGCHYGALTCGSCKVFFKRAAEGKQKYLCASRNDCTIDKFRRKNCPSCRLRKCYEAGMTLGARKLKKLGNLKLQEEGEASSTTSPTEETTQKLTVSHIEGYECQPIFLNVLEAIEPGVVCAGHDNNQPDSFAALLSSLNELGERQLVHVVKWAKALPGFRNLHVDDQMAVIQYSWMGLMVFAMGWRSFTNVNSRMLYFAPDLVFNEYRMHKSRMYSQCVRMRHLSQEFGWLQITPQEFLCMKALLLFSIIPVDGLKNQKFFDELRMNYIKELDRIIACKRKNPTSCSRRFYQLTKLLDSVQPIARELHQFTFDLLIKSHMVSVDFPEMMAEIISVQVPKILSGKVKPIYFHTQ
How it was run: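 Real-time cell-growth kinetics were recorded by electrode impedance in 22Rv1 cells exposed to test chemicals up to 100 uM final; the 80 h timepoint served as the readout, fitted upward relative to DMSO controls, in biological duplicate.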

[2] = biological target: chicken Estrogen Receptor (ESR1), ESR1 (gene 396099) (UniProt P06212); assay: ATG_chERa_XSP1: Attagene TRANS-FACTORIAL Multi-Species (XSP1) HepG2 Assay for chicken Estrogen Receptor (ESR1) (AID 2283779)
Sequence of chicken Estrogen Receptor (ESR1), ESR1 (gene 396099) (P06212 whole entry, looked up, the tested form may be a part): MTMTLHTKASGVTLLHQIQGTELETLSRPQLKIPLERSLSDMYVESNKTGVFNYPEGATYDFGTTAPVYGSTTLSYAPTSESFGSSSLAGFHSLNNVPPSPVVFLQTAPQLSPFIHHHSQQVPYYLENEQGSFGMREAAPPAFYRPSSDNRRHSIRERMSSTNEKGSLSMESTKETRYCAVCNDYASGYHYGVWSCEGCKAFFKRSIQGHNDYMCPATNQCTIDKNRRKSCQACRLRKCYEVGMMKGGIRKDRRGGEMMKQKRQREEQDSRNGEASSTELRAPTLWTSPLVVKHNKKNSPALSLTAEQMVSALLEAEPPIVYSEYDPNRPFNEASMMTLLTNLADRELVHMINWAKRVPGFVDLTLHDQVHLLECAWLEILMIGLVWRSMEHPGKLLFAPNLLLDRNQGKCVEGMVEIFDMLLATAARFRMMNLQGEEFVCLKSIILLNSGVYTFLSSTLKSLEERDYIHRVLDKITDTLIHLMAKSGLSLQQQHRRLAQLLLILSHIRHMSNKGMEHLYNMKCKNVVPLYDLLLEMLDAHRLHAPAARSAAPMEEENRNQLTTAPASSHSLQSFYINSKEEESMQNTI
How it was run: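 Gain-of-signal reporter transcription, relative to DMSO, was scored in transiently transfected HepG2 cells after a 24 h dose. Fluorescence intensity of amplified, digested reporter cDNA fragments served as the endpoint.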

[3] = biological target: Estrogen receptor (Homo sapiens) (UniProt P03372); assay: ATG_hERa_XSP1: Attagene TRANS-FACTORIAL Multi-Species (XSP1) HepG2 Assay for human Estrogen Receptor (ESR1) (AID 2283780)
How it was run: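 Reporter transcripts from multiplexed GAL4-UAS units driven by NR-Gal4 chimeras in transiently transfected HepG2 were measured by RT-PCR with capillary electrophoresis 24 h post-dose, with 3 nM 6-alpha-fluorotestosterone present; gain-of-signal relative to DMSO.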

[4] = tested on: turtle Estrogen Receptor (ESR1), gene 101933533; assay: ATG_trERa_XSP1: Attagene TRANS-FACTORIAL Multi-Species (XSP1) HepG2 Assay for turtle Estrogen Receptor (ESR1) (AID 2283781)
How it was run: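 Cell-based chimeric NR-Gal4 transactivation; HepG2; 24 h dosing; mRNA reporter detected by RT-PCR and capillary electrophoresis fluorescence.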

[5] = biological target: Estrogen receptor beta (Homo sapiens) (UniProt Q92731); assay: ATG_hERb_XSP1: Attagene TRANS-FACTORIAL Multi-Species (XSP1) HepG2 Assay for human Estrogen Receptor (ESR2) (AID 2283788)
Sequence of Estrogen receptor beta (Homo sapiens) (Q92731 whole entry, looked up, the tested form may be a part): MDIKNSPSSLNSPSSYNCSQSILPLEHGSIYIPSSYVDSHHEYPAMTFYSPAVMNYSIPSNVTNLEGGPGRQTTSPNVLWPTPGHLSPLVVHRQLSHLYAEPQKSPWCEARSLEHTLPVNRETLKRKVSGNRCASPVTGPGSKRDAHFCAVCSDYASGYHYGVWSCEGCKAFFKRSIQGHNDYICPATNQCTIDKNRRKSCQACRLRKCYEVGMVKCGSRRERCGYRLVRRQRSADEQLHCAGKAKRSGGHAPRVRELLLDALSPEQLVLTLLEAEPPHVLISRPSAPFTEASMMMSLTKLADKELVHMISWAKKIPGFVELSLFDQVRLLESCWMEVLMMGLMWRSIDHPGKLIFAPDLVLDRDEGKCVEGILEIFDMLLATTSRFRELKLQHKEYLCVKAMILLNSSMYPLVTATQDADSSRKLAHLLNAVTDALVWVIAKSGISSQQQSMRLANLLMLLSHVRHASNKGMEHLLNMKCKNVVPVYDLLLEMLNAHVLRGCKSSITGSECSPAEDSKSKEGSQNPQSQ
How it was run: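 Multiplexed trans-activation in transfected HepG2: ERβ-Gal4 reporter transcripts after 24 h treatment, detected by RT-PCR plus capillary electrophoresis.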

[6] = biological target: GAL4 Transcription Factor (Internal Marker), GAL4 (gene 855828) (UniProt P04386); assay: ATG_GAL4_XSP1: Attagene TRANS-FACTORIAL Multi-Species (XSP1) HepG2 Assay for GAL4 Transcription Factor (Internal Marker) (AID 2283789)
Sequence of GAL4 Transcription Factor (Internal Marker), GAL4 (gene 855828) (P04386 whole entry, looked up, the tested form may be a part): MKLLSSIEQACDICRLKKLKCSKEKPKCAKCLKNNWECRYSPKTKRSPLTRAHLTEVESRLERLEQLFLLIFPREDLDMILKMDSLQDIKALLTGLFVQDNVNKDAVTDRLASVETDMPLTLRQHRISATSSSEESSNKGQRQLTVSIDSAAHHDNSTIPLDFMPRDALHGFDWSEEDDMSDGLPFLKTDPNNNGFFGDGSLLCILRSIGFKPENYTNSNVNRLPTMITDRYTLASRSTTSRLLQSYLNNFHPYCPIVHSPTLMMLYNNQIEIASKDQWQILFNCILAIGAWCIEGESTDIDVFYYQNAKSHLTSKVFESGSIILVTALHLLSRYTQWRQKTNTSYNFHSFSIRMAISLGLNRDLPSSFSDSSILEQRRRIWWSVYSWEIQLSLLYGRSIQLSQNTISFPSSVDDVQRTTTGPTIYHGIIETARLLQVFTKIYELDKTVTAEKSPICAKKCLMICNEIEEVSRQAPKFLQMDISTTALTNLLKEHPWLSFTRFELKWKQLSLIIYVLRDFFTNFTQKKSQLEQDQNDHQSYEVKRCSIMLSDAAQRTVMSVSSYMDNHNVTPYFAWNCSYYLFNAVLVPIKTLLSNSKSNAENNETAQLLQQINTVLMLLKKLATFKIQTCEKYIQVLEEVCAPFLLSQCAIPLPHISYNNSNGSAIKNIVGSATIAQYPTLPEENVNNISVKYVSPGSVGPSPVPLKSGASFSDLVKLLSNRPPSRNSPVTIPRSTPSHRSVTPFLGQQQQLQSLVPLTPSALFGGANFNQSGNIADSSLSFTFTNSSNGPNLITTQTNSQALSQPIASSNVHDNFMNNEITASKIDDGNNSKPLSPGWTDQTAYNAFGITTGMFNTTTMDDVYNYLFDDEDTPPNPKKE
How it was run: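 This background-control endpoint measures GAL4-driven reporter mRNA via RT-PCR and capillary electrophoresis of labelled fragments. Transiently transfected HepG2 cells were treated 24 h, with 3 nM 6-alpha-fluorotestosterone included, and gain-of-signal was fitted against DMSO.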

[7] = ATG_M_06_XSP1: Attagene TRANS-FACTORIAL Multi-Species (XSP1) HepG2 Assay for M06 Transcription Factor (Internal Marker) (AID 2283790)
How it was run: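 This background-control readout tracks M06 reporter mRNA, measured by RT-PCR and capillary electrophoresis. HepG2 cells transiently carrying the GAL4-UAS reporter panel were dosed for 24 h with 3 nM 6-alpha-fluorotestosterone added for partial AR stimulation; increases were scored relative to DMSO.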

[8] = ATG_M_61_XSP1: Attagene TRANS-FACTORIAL Multi-Species (XSP1) HepG2 Assay for M61 Transcription Factor (Internal Marker) (AID 2283797)
How it was run: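 Background-control readout: reporter transcripts measured by RT-PCR and capillary electrophoresis 24 h after dosing transiently transfected HepG2 multi-reporter cells, with 3 nM 6-alpha-fluorotestosterone present. Fitted in the positive direction relative to DMSO.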

[9] = ATG_M_32_XSP1: Attagene TRANS-FACTORIAL Multi-Species (XSP1) HepG2 Assay for M32 Transcription Factor (Internal Marker) (AID 2283799)
How it was run: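 Reporter transcripts from the M32 internal-control unit measured by RT-PCR, FAM labelling, HpaI digestion and capillary electrophoresis after 24 h compound exposure of transfected HepG2, 3 nM 6-alpha-fluorotestosterone included; DMSO baseline, positive-direction fit.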

[10] = biological target: Peroxisome proliferator-activated receptor gamma (Homo sapiens) (UniProt P37231); assay: ATG_hPPARg_XSP1: Attagene TRANS-FACTORIAL Multi-Species (XSP1) HepG2 Assay for human Peroxisome Proliferator-activated Receptor gamma (PPARg) (AID 2283800)
Sequence of Peroxisome proliferator-activated receptor gamma (Homo sapiens) (P37231 whole entry, looked up, the tested form may be a part): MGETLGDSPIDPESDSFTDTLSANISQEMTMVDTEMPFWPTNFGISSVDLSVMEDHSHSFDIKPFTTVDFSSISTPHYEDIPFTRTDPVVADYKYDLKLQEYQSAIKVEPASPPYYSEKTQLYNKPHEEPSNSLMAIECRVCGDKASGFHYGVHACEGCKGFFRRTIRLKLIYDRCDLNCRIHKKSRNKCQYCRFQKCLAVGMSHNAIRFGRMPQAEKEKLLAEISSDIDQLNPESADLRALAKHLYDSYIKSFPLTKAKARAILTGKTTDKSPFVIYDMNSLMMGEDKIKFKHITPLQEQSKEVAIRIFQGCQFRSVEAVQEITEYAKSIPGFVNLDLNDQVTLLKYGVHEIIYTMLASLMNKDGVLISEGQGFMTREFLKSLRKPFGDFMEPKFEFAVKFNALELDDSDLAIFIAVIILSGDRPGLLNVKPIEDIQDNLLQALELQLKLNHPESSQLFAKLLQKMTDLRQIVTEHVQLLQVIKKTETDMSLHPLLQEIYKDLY
How it was run: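 Reporter mRNA induction, measured by RT-PCR with capillary electrophoresis 24 h after dosing, scored as gain over DMSO. Transfected HepG2 cells express exogenous NR-Gal4 chimeras driving GAL4-UAS reporters; medium includes 3 nM 6-alpha-fluorotestosterone.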

[11] = tested on: zebrafish Peroxisome Proliferator-activated Receptor gamma (PPARg), gene 557037; assay: ATG_zfPPARg_XSP1: Attagene TRANS-FACTORIAL Multi-Species (XSP1) HepG2 Assay for zebrafish Peroxisome Proliferator-activated Receptor gamma (PPARg) (AID 2283801)
How it was run: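 Trans-activation readout of chimeric zebrafish PPARg–GAL4 in transiently transfected human HepG2 cells, 24 h chemical exposure (medium includes 3 nM 6-alpha-fluorotestosterone). Reporter transcripts measured by RT-PCR and capillary electrophoresis, fitted as gain over DMSO.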

[12] = biological target: mouse Peroxisome Proliferator-activated Receptor gamma (PPARg), Pparg (gene 19016) (UniProt P37238); assay: ATG_mPPARg_XSP1: Attagene TRANS-FACTORIAL Multi-Species (XSP1) HepG2 Assay for mouse Peroxisome Proliferator-activated Receptor gamma (PPARg) (AID 2283802)
Sequence of mouse Peroxisome Proliferator-activated Receptor gamma (PPARg), Pparg (gene 19016) (P37238 whole entry, looked up, the tested form may be a part): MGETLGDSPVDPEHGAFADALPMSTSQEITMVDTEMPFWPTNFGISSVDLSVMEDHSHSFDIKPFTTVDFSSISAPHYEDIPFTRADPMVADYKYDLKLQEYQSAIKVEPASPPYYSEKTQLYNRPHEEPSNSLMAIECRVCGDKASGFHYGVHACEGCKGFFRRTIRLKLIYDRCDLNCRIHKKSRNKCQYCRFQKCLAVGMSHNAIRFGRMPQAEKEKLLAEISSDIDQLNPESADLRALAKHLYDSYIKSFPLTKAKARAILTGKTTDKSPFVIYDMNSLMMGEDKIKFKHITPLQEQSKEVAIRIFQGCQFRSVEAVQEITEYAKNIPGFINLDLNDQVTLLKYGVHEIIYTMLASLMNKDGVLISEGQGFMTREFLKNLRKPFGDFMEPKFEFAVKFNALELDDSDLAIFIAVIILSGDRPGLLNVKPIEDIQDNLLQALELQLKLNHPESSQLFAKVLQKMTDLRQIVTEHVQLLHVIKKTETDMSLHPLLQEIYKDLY
How it was run: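 Readout is reporter mRNA induction, measured by RT-PCR with 6-FAM labelling, HpaI digestion and capillary electrophoresis, 24 h post-dose relative to DMSO. Transient multi-reporter transfection of human HepG2 with mouse PPARg–GAL4 fusion; 3 nM 6-alpha-fluorotestosterone included.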

[13] = biological target: frog Thyroid hormone Receptor alpha (TRa), thra-a (gene 397942) (UniProt P15204); assay: ATG_frTRa_XSP1: Attagene TRANS-FACTORIAL Multi-Species (XSP1) HepG2 Assay for frog Thyroid hormone Receptor alpha (TRa) (AID 2283804)
Sequence of frog Thyroid hormone Receptor alpha (TRa), thra-a (gene 397942) (P15204 whole entry, looked up, the tested form may be a part): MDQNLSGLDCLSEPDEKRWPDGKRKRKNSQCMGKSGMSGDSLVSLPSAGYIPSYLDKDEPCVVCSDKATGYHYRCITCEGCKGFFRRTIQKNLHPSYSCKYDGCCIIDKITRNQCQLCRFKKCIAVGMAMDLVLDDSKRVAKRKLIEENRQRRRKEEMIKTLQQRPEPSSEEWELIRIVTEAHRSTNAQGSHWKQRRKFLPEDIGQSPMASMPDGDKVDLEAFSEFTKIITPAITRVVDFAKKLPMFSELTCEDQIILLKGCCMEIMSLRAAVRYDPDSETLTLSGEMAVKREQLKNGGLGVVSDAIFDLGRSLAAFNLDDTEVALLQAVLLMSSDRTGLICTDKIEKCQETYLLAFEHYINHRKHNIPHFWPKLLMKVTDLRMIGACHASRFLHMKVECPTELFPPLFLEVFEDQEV
How it was run: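 Reporter transcript induction, measured by RT-PCR with 6-FAM labelling and capillary electrophoresis, 24 hr after dosing transiently transfected HepG2 cells expressing a frog TRa-GAL4 fusion; medium contained 3 nM 6-alpha-fluorotestosterone; increase over DMSO scored.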

[14] = biological target: human Thyroid hormone Receptor alpha (TRa), THRA (gene 7067) (UniProt P10827); assay: ATG_hTRa_XSP1: Attagene TRANS-FACTORIAL Multi-Species (XSP1) HepG2 Assay for human Thyroid hormone Receptor alpha (TRa) (AID 2283805)
Sequence of human Thyroid hormone Receptor alpha (TRa), THRA (gene 7067) (P10827 whole entry, looked up, the tested form may be a part): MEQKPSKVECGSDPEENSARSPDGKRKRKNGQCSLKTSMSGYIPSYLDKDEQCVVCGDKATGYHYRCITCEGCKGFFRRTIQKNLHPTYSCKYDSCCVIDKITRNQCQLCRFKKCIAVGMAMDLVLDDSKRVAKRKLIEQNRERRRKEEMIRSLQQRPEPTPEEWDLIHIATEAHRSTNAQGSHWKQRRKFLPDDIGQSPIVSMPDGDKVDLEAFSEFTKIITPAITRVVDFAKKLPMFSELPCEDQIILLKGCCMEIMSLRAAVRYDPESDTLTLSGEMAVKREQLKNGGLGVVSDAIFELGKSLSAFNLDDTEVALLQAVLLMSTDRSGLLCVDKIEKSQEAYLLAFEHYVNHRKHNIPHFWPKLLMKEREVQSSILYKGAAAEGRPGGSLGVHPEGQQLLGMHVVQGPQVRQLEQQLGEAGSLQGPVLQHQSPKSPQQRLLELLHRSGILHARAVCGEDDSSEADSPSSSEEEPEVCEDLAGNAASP
How it was run: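 Reporter transcripts from the human TRa-Gal4 TRANS unit quantified by RT-PCR, fluorescent labeling and capillary electrophoresis after 24 hours of chemical exposure in transfected HepG2 cells; medium contains 3 nM 6-alpha-fluorotestosterone. Positive direction fit against DMSO.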

[15] = tested on: turtle Thyroid Hormone Receptor, alpha (TRa), gene 101949057; assay: ATG_trTRa_XSP1: Attagene TRANS-FACTORIAL Multi-Species (XSP1) HepG2 Assay for turtle Thyroid Hormone Receptor, alpha (TRa) (AID 2283806)
How it was run: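 After 24 h chemical exposure, reporter transcripts were measured by RT-PCR with fluorescent primer extension, HpaI digestion and capillary electrophoresis. Cells were transiently transfected HepG2 expressing exogenous NR-Gal4 chimeras; medium contained 3 nM 6-alpha-fluorotestosterone; fitted upward relative to DMSO.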

With `OC[C@H]1O[C@@](CO)(O[C@H]2O[C@H](CO)[C@@H](O)[C@H](O)[C@H]2O)[C@@H](O)[C@@H]1O` the outcome [1] was “inactive”.

In the case of `C[C@@H](Oc1ccc(CNC(=O)c2cccnc2Oc2ccc3c(c2)OCO3)c(F)c1)C(=O)O`, the outcome [1] is reported as “inactive”.

In the case of `Cn1c(=O)c2[nH]cnc2n(C)c1=O`, the outcome [1] is reported as “inactive”.

For `OCCC(F)(F)C(F)(F)C(F)(F)C(F)(F)F`, the outcome [1] was “inactive”.

In the case of `CCCCOC(=O)c1ccccc1`, the outcome (AR (gene 367)) is reported as “inactive”.

In the case of `FC(F)(F)COC(OCC(F)(F)F)OCC(F)(F)F`, the outcome [1] is reported as “inactive”.

For `CCCc1ccccc1`, the outcome [1] was “inactive”.

With `NCC(F)(F)C(F)(F)C(F)(F)C(F)(F)F` the outcome [1] was “inactive”.

In the case of `CCCCCCCCCC`, the outcome [1] is reported as “inactive”.

With `C=CCc1cc(S(=O)(=O)c2ccc(O)c(CC=C)c2)ccc1O` the AC50 [2] was 1.19 µM (active), the AC50 [3] was 1.36 µM (active) and the AC50 [4] was 1 µM (active). For the same compound, the AC50 [1] was 76.7 µM (active), the outcome [5] was “inactive” and the outcome [6] was “inactive”. For the same compound, the outcome [7] was “inactive”, the outcome [8] was “inactive” and the outcome [9] was “inactive”. For the same compound, the AC50 [10] was 4.14 µM (active), the outcome [11] was “inactive” and the AC50 [12] was 3.63 µM (active). The outcome [13] was “inactive”, the outcome [14] was “inactive” and the AC50 [15] was 100 µM (active).

For `CCCCN1C(=O)[C@@H]([C@H](O)C2CCCCC2)NC(=O)C12CCN(Cc1ccc(Oc3ccc(C(=O)O)cc3)cc1)CC2`, the AC50 [1] was 64.6 µM (active).

With `OCCOCCOCCO` the outcome (AR (gene 367)) was “inactive”.

For `OC(O)(C(F)C(O)(O)C(F)(F)F)C(F)(F)F`, the AC50 [1] was 75 µM (active).

For `Cc1cccc(O)c1C`, the outcome [1] was “inactive”.

In the case of `CCc1cccc(CC)c1N`, the outcome (AR (gene 367)) is reported as “inactive”.

With `COc1cc(C(C)C)c2c(c1)S(=O)(=O)N(COc1cc(=O)n3cccc(OCCN4CCCCC4)c3n1)C2=O` the AC50 [1] was 17.4 µM (active) and the outcome (AR (gene 367)) was “inactive”.

With `S=P(N1CC1)(N1CC1)N1CC1` the AC50 [1] was 69 µM (active).

With `FC(F)C(F)(F)COCC1CO1` (centres undefined) the outcome [1] was “inactive”.

For `O=S(=O)(O)CCC(F)(F)C(F)(F)C(F)(F)C(F)(F)C(F)(F)C(F)(F)F`, the outcome [1] was “inactive”.

For `Cc1ncc([C@@H](CCCCCCc2ccc3c(n2)NCCC3)CC(=O)O)cn1`, the AC50 [1] was 0.00382 µM (active).

For `CCc1ccc(O)c(C(C)(C)C)c1`, the AC50 [1] was 25.5 µM (active).

In the case of `OCc1c[nH]c2ccccc12`, the AC50 [1] is reported as 87 µM (active).

In the case of `CCCCCCOC(=O)CC(CC(=O)OCCCCCC)(OC(=O)CCC)C(=O)OCCCCCC`, the outcome (AR (gene 367)) is reported as “inactive”.

With `NC(=O)NN=Cc1ccc([N+](=O)[O-])o1` the outcome [1] was “inactive”.

Reference: PubChem BioAssay (EPA / NIEHS)
